# Compound activity (PubChem)
# GLP1R ag – qHTS of GLP-1 Receptor Agonists; Glucagon-like peptide 1 receptor (Homo sapiens), P43220; HEK293 GLP-1R CRE-luciferase, luminescence, 4-6 h; cells express a hypersensitive GLP-1R form; Potency, µM (top dose mostly 45.6 µM), inactives show at the top dose activation, most hits filed as activators; hit rate 0.007% among 380,000; AID 624172, 2012; also: % of control where 0% means no effect
# Target sequence (P43220 whole entry, looked up): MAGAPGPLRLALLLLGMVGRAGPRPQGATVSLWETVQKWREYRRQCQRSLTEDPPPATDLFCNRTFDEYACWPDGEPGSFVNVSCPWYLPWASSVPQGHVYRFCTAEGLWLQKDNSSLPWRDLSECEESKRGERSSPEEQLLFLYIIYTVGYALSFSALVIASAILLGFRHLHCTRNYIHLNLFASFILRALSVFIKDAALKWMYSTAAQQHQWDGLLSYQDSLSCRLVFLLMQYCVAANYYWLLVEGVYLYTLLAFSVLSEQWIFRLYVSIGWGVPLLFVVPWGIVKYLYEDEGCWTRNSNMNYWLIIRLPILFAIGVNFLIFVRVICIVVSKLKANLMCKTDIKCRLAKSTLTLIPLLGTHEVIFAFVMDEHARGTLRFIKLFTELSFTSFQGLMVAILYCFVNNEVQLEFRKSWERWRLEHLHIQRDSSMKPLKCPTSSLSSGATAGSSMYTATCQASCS
# HEK293 tox – qHTS of GLP-1 Receptor Inverse Agonists: Cytotox Screen. HEK293 cAMP-luciferase reporter cells, luminescence, 24 h. Potency, µM (titrated, usually from 38.3 µM), for the others: at the highest dose activity change, negative = inhibition, most hits filed as inhibitors. hit rate 0.13% among 410,000. AID 624418, 2012;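 also: loss of luciferase light is scored as toxicity; % is scaled to controls: 0 for no effect and ±100 for the full control effect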
#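 Quantitative HTS format, 1536 wells, 200 cells/uL seeded. Compounds: 23 nL, 24 h, 37 °C. Detection: luciferase reagent, luminescence at 12 min RT; decreased signal taken as cytotoxic.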
# BRCA1 expr act – qHTS Assay to Identify Small Molecule Activators of BRCA1 Expression | MCF7-BRCA1-FFLuc reporter, luminescence, 48 h; response scale: scaled: vehicle 0%, 10 µM genistein 100% | Potency, µM (top dose mostly 46.1 µM), for inactives: top-dose activation, hits mostly activators | hit rate 1.1% among 380,000 | AID 624202, 2012; also: nearly all actives have a fitted effect of over 80% in size
#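 Luminescence from a BRCA1-driven firefly luciferase in MCF7 cells was read after 48 h compound exposure at 37 C. Data normalized against DMSO and a 10microM genistein activation control, then curve-fitted across the titration.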
# Mito fusion act – qHTS Assay for Small Molecule Inhibitors of Mitochondrial Division or Activators of Mitochondrial Fusion; S. cerevisiae fusion-defective mutant growth rescue, CellTiterGlo 48 h; Potency, µM (titrated, usually from 46.1 µM), for inactives: top-dose growth rescue (activation), usual class: activators; hit rate 0.23% among 320,000; AID 485298, 2010; also: % of control where 0% means no effect; nearly all actives have a fitted effect of over 45% in size
#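 S. cerevisiae fusion-defective temperature-sensitive mutants (e.g. fzo1-1, mgm1-5) grown 48 h at 37C in YPEG (ethanol/glycerol non-fermentable) medium with 23 nl compound per well; growth rescue read as CellTiterGlo luminescence.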
# GLP-1R inv ag – qHTS of GLP-1 Receptor Inverse Agonists (Inhibition Mode). Glucagon-like peptide 1 receptor (Homo sapiens), P43220. HEK293 GLP-1R CRE-luciferase, luminescence, 24 h; GLP-1R form is constitutively active. Potency, µM (titrated, usually from 38.3 µM), for inactives: at the highest dose activity change, negative = inhibition, most hits filed as inhibitors. hit rate 1.6% among 410,000; also: % is scaled to controls: 0 for no effect and ±100 for the full control effect; nearly all actives have a fitted effect of over 55% in size
#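 Readout was luciferase luminescence, measured 12 min after detection reagent at room temperature. Beforehand, GLP-1R reporter HEK293 cells had sat 12 h, then received compounds for 24 hr at 37 deg C.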
# The depositor's hits bear a star; ? = inconclusive; . = no result given; [ ] = dose if it differs, or a comment. The list is not random: actives were taken first. Their share in the collection is about 2.8%. Calls follow the shape of the dose curve; as a rule, active = well fitted curve in the direction sought with a large enough effect; inconclusive = small, poorly fitted or top-dose-only effect, or another doubt; inactive = no such curve, though single readings can be large; an effect the other way counts as inactive or inconclusive. Potency is read from the fitted curve at half-maximal effect.
SMILES,GLP1R ag,HEK293 tox,BRCA1 expr act,Mito fusion act,GLP-1R inv ag
CCN(CC)c1ccc(/C=N/N2CCN(Cc3ccccc3)CC2)c(O)c1,1%,2%,-30%,3%,?
CCc1ccc([C@@H]2CC=C(C(=O)O)[C@H](c3ccccc3)N2S(=O)(=O)c2ccc(C)cc2)cc1,4%,0%,-6%,-2%,0%
CCCCSc1nc2c([nH]1)c(=O)n(C)c(=S)n2C,0%,-5%,-13%,.,6%
CCC(C)Sc1ccc(-c2nc3cnccn3c2NC2CCCCC2)cc1 (configuration not stated),3%,127%,-31%,19%,?
Cc1ccc(SCc2nc3ccccc3[nH]2)cc1,-6%,2%,3.5µM*,-4%,-7%
Cc1c(Cl)cccc1NC(=S)N(Cc1cccnc1)Cc1ccccc1Cl,10%,-25%,-8%,-2%,11µM*
CC(=O)Nc1sc2c(c1CN1CCN(c3ccc(F)cc3)CC1)CCCC2,-3%,-1%,-43%,2%,7.1µM*
O=C1OCCN1C(=O)[C@H]1[C@H](c2ccccc2)C(c2cccc(Cl)c2)=NN1c1ccc(Br)cc1,2%,363%,-26%,.,15%
Cc1onc(-c2ccccc2)c1C(=O)NC(=S)NNC(=O)c1ccccc1O,1%,?,-76%,1%,2.8µM*
CC1CCCCN1C(=O)CSc1nnc(-c2ccco2)o1 (configuration not stated),1%,-10%,3.2µM*,4%,?
O=C(Nc1nccs1)c1ccc(-c2ccccc2[N+](=O)[O-])o1,11%,-15%,3.5µM*,-2%,18%
CCOC(=O)c1ccc(NC(=O)CSc2nc3c(c(=O)[nH]2)CN(Cc2ccccc2)CC3)cc1,.,0%,.,.,0%
O=C(CN1C2CCCC1CC(NC(=O)c1ccccc1)C2)Nc1ccccc1C(F)(F)F (configuration not stated),13%,-7%,-59%,27%,2µM*
CC(NC(=O)c1cc(COc2c(F)cccc2F)on1)c1cnn(-c2ccccc2)c1 (configuration not stated),4%,-36%,7.1µM*,5%,?
CC(C)CCn1c(Sc2nc3ccccc3o2)nc2c1c(=O)[nH]c(=O)n2C,0%,5%,-74%,15%,4.5µM*
Oc1ccc2[nH]ccc2c1,-5%,5%,-10%,5%,2%
CSC1=N/C(=C\c2ccc(Br)o2)C(=O)S1,-14%,-25%,-3%,0%,-24%
Cc1cccc(-c2noc(CSc3ccccc3)n2)c1,-1%,17%,3.2µM*,-3%,?
N#CC1=C(N)OC2=C(CCc3ccccc32)C1c1ccccc1 (configuration not stated),14%,-27%,-84%,?,1.3µM*
Cc1ccc(S(=O)(=O)NC(=O)C2(C)CCN2C(=O)Cc2ccc(C(C)(C)C)cc2)cc1 (configuration not stated),-3%,-4%,6%,.,-26%
c1ccc(-c2cnnc(N3CCCCC3)n2)cc1,7%,-7%,7.9µM*,3%,-31%
CCCCN(S(=O)(=O)c1ccccc1)S(=O)(=O)c1ccccc1,18%,-5%,-28%,13%,10µM*
C=CCSC1=NNC(c2ccc(C(C)(C)C)cc2)=NN1,5%,8%,7.1µM*,0%,-23%
Oc1ccc(C2=NN(c3ccccc3)C(c3ccc(F)cc3)C2)cc1 (configuration not stated),17%,69%,-90%,-40%,?
CCCCS/C(N)=N/N=C/c1cc(C)ccc1O,35%,-14%,5%,9%,10µM*
